About 79,000 compounds went through this panel and 15% of them were active in at least one assay; those are over-represented in the sample as a whole. Activity calls are given as the source filed them. No stated cut-off is given here; in the data, active means growth inhibition above about 70%; inactive means the rest.
Assay: NCI Yeast Anticancer Drug Screen. Data for the CLN2oe strain (AID 163);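 further: 0% = growth of vehicle-only control cultures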
Settings: S. cerevisiae CLN2oe strain, hits give high values
Method: Growth inhibition of yeast strains with defined genetic alterations is measured as a screen for potential anti-cancer activity. Selected strains with alterations in DNA damage repair or cell cycle control were exposed to compounds and growth inhibition was measured relative to vehicle treated controls. The strain used in this assay is CLN2oe

Measured: growth inhibition

C=CCC1=C(C)C(OC(=O)/C=C/c2ccccc2)CC1=O (stereo not given)
inactive: at 1.2 µM 2% | at 3.7 µM 2% | at 11.0 µM 5% | at 33.0 µM 15% | at 100.0 µM 28%

CCN(CC)CC(O)c1ccc2ccc3ccccc3c2c1 (stereo not given)
inactive: at 1.2 µM 0% | at 3.7 µM 5% | at 11.0 µM 15% | at 33.0 µM 35% | at 100.0 µM 57%

CC(=O)N/N=C/C(C)(C)C(C)(C)/C=N/NC(C)=O
inactive: at 1.2 µM 9% | at 3.7 µM 11% | at 11.0 µM 11% | at 33.0 µM 4% | at 100.0 µM 17%

O=C(N=Nc1ccccc1Cl)NNc1ccccc1Cl
inactive: at 1.2 µM 7% | at 3.7 µM -3% | at 11.0 µM 6% | at 33.0 µM 22% | at 100.0 µM 27%

O=C(O)C1OC1(c1cccc(Cl)c1)c1ccccc1Cl (stereo not given)
inactive: at 1.2 µM 15% | at 3.7 µM 16% | at 11.0 µM 13% | at 33.0 µM 39%
active: at 100.0 µM 93%

CCCC/C=C/C(CC)(C(=O)OCC)C(=O)OCC
inactive: at 1.2 µM -4% | at 3.7 µM 0% | at 11.0 µM -6% | at 33.0 µM -7% | at 100.0 µM -3%

CCCc1cc(C(=O)OCC)cc(CCC)c1O
inactive: at 1.2 µM -1% | at 3.7 µM -6% | at 11.0 µM -9% | at 33.0 µM -30%
active: at 100.0 µM 96%

O=C(NNc1ccnc2cc(Cl)ccc12)/C(=C\c1ccccc1Cl)NC(=O)c1ccccc1
active: at 11.0 µM 70% | at 33.0 µM 76% | at 100.0 µM 83%
inactive: at 1.2 µM 11% | at 3.7 µM 32%
